# Bioassay records: PubChem, National Center for Advancing Translational Sciences (NCATS)
# A selection: hits, their analogues and other compounds. The true share with any hit is near 9.8%.
# HTT ATP protect = cytoprotection in Huntington HTT-Q103 PC12 cell model; Potency, µM (titrated, usually from 56.4 µM), usual class: activators; actives 0.14% (n = 230,000); PC12 HTT-Q103 induced, cytoprotection, ATP luminescence, 40 h; note: nearly all actives have a fitted effect of over 45% in size
#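 ATP quantification (ATPlite) reports survival of PC12 cells in which tebufenozide, 100 nM final, switches on Htt exon 1 with 103 glutamines linked to GFP; compounds are titrated.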
# HPGD inh = inhibitors of human 15-hydroxyprostaglandin dehydrogenase (HPGD) | purified HPGD, NADH fluorescence kinetic, PGE2 substrate | actives 4.3% (n = 150,000) | Potency, µM, most hits filed as inhibitors | AID 894 | P15428; active = well fitted inhibition curve with a large enough effect, not every such curve was filed as active; inconclusive = small, poorly fitted or top-dose-only effect, or another doubt; inactive = no such curve, though single readings can be large or run the other way
# Target sequence (P15428 whole entry, looked up): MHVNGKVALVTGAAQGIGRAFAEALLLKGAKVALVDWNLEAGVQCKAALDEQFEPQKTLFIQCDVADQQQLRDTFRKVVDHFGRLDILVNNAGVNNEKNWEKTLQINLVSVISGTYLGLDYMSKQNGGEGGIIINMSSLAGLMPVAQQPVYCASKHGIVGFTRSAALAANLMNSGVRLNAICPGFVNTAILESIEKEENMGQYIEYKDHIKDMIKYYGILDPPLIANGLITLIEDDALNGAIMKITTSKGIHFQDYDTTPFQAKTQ
#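 20 nM HPGD preincubated 15 min at room temperature with compound in 50 mM Tris-HCl pH 8, 0.01% Tween 20. Started with 1 mM NAD+ and 30 uM prostaglandin E2; NADH fluorescence (360/450 nm) read 5 times over 30-s intervals, last minus first.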
# KDM4E inh = JMJD2E (human) inhibition; B2RXH2; JMJD2E catalytic domain, FDH-coupled NADH fluorescence (FDH is formaldehyde dehydrogenase); Potency, µM (top dose mostly 57.1 µM), actives largely listed as inhibitors; actives 1.6% (n = 230,000); AID 2147; active = well fitted inhibition curve with a large enough effect, not every such curve was filed as active; inconclusive = small, poorly fitted or top-dose-only effect, or another doubt; inactive = no such curve, though single readings can be large or run the other way; note: nearly all actives have a fitted effect of over 50% in size
# CBFb-RUNX1 inh = blocks binding between human CBF-beta and RUNX1; Q01196+Q13951; AlphaScreen CBFb-His/RUNX1-biotin binding, biochemical; Potency, µM (titrated, usually from 59.8 µM), hits mostly inhibitors; 230,000 tested, under 10 active
#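 AlphaScreen proximity signal reports loss of binding between His-tagged CBF-beta and biotin-labelled RUNX1, each at 30 nM. Proteins are pre-associated for 20 minutes, compounds added for 15 minutes, then beads for 90 minutes, all at ambient temperature.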
# HttQ103 aggreg = mutant huntingtin aggregation inhibition; Potency, µM (top dose mostly 46.1 µM), actives largely listed as inhibitors; actives 1.1% (n = 220,000); PC12 HttQ103-GFP aggregates, Acumen cytometry, 40 h; AID 1688; note: nearly all actives have a fitted effect of over 60% in size
#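 Quantitative HTS on tebufenozide-induced (100 nM) PC12 cells stably expressing polyQ103 Huntingtin exon 1–GFP. Reduction of bright GFP aggregates, detected by laser scanning cytometry after lysis, identified actives across the titration.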
# ALDH1A1 block = blocks purified human ALDH1A1 activity; AID 1030; Potency, µM (titrated, usually from 75.3 µM), hits mostly inhibitors; Purified ALDH1A1, NADH fluorescence, propionaldehyde substrate; actives 7.3% (n = 220,000); active = well fitted inhibition curve with a large enough effect, not every such curve was filed as active; inconclusive = small, poorly fitted or top-dose-only effect, or another doubt; inactive = no such curve, though single readings can be large or run the other way
# Target sequence (P00352 whole entry, looked up): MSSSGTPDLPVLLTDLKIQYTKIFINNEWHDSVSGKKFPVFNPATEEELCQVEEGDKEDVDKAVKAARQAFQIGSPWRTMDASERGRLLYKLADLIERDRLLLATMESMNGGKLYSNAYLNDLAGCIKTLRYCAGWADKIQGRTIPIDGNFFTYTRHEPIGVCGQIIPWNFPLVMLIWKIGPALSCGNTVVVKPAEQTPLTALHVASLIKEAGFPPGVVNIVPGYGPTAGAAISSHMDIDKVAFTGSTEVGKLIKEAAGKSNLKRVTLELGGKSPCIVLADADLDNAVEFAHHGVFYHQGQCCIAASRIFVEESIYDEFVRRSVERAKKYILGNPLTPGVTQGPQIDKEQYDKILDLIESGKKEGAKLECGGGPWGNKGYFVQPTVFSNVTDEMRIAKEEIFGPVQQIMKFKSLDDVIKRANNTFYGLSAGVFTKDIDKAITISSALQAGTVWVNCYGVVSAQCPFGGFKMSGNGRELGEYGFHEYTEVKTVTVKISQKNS
# Hits are given with their value; i = inactive; ? = inconclusive; nt = no result shown; [ ] = dose if it differs, or a comment. Unless noted, calls come from the whole dose curve; as a rule, active = well fitted curve in the direction sought with a large enough effect; inconclusive = small, poorly fitted or top-dose-only effect, or another doubt; inactive = no such curve, though single readings can be large; an effect the other way counts as inactive or inconclusive.
SMILES,HTT ATP protect,HPGD inh,KDM4E inh,CBFb-RUNX1 inh,HttQ103 aggreg,ALDH1A1 block
COc1ccc(-c2n[nH]c(=S)n2-c2ccc3c(c2)OCCO3)cc1,nt,25µM,i,i,i,i
CCOc1ccccc1OCC(=O)NC1CCCCC1,i,i,i,i,i,i
O=C(Cn1nc(C(F)F)cc1C(F)F)NNC(=S)Nc1ccc([N+](=O)[O-])cc1,i[10 µM],nt,i,i,i[9.22 µM],17.8µM
O=C(O)/C=C/C(=O)c1ccc(O)cc1,i[10 µM],nt,i,i,i[9.22 µM],14.1µM
Cc1nc2ccccn2c1C(=O)NNS(=O)(=O)c1ccc(C(C)(C)C)cc1,i[0.074 µM],i,i,i,i,1.1µM
COc1ccc(NC(=S)Nc2ccccc2SC)c(OC)c1,i,nt,i,i,i,?
COC(=O)[C@@]1(Cc2ccc(OC)cc2)[C@@H]2C(=CC(=O)[C@H]2CC(=O)C(=O)N(C)C)CN1C(=O)c1ccccc1,?,i,i,i[2.36 µM],?,i
Cc1cc(C)c(C)c(S(=O)(=O)N[C@@H](C)C(=O)OCc2cc(=O)n3cc(Br)ccc3n2)c1C,i,nt,?,i,i,i
C=C1CCN(C(CC(C)C)C(=O)O)S(=O)(=O)c2ccccc21 (centres undefined),nt,nt,nt,i,nt,nt
O=C(C1=C[C@@H](c2ccc(C(F)(F)F)cc2)C[C@@H](OCc2ccc(CO)cc2)O1)N1CCN(Cc2ccc3c(c2)OCO3)CC1,i[10 µM],nt,?,i,i[9.22 µM],12.6µM
COC(=O)c1cc(C(=O)Nc2nnc(CC(C)(C)C)s2)cc([N+](=O)[O-])c1,i[10 µM],16µM,i,i,i,25µM
O=c1c(Cc2c(F)cccc2Cl)c(O)ccn1CCCn1ccnc1,i,nt,i,i,i,?
Cc1onc(-c2c(Cl)cccc2Cl)c1C(=O)N=S(C)(=O)c1ccccc1 (centres undefined),i[10 µM],nt,i,i,i[9.22 µM],nt
COc1ccc(C2/C=C\CN(C(=O)c3ccccc3)[C@H](Cc3ccccc3)C(=O)N2Cc2ccc(F)cc2)cc1 (some centres undefined),i[10 µM],nt,i,i,i[9.22 µM],nt
Cc1cc(C(=O)Nn2c(C3CCCCC3)nc3ccccc3c2=O)ccc1[N+](=O)[O-],i[10 µM],i,i,i,?,22µM
O=S(=O)(c1ccc(NC(=S)N2CCN(c3ccc(O)cc3)CC2)cc1)N1CCOCC1,i,nt,?,i,i,?
Cc1ccc2nc(C(F)(F)F)c(C#N)c(N)c2c1,i,i,i,i,?,i
CC(C)(CNc1ccc([N+](=O)[O-])cc1Cl)CNS(C)(=O)=O,i,i,i,i,i,?
CCCCOC(=O)Nc1ccc(C)c(Cl)c1,i,16µM,i,i,i,i
CN(c1ccc(C(=O)N2CCCCC2)cc1)S(=O)(=O)c1ccccc1,i,0.447µM,i,i,?,i
O=C(c1ccc(F)cc1)[C@@H]1[C@@H](C(=O)c2ccccc2)[C@@]2(C(=O)Nc3ccccc32)[C@H]2c3ccccc3C=CN12,i[10 µM],i,i,i,i,20µM
Cc1nn(Cc2c(Cl)cccc2Cl)c(C)c1NC(=O)CCCn1nc([N+](=O)[O-])c(Cl)c1C,i[10 µM],i,i,i,i,6.31µM
CCc1ccc(CCC(=O)Nc2ncc(Cc3ccccc3Cl)s2)o1,i[10 µM],i,i,i,i,?
COc1ccc(S(=O)(=O)N2CCC(C(N)=O)(N3CCCCC3)CC2)cc1,i,i,i,i,i,18µM
CNc1nc(C)c(C(C)(C)C)s1,i[10 µM],nt,i,i,i[9.22 µM],nt
SMILES,HTT ATP protect,HPGD inh,KDM4E inh,CBFb-RUNX1 inh,HttQ103 aggreg,ALDH1A1 block
COc1ccc(CCCc2nnc(SCc3nc4ccccc4c(=O)[nH]3)n2C)c(C)c1,i[10 µM],nt,i,i,i[9.22 µM],nt
CN(C)/C=C1\NC(=S)N(c2ccc(Cl)cc2)C1=O,i[10 µM],nt,?,i,i[9.22 µM],20µM
O=C(Nc1ccc(CN2CCOCC2)cc1)c1ccc(-c2ccc(Cl)cc2Cl)o1,i,nt,?,i,?,10µM
CCC(C)NC(=O)CSc1ccc(Cl)cc1 (centres undefined),i[10 µM],i,i,i,i,i
C#CCNC(=O)C1=C[C@H](c2ccc(C(F)(F)F)cc2)C[C@H](OCc2ccc(CO)cc2)O1,i[10 µM],nt,?,i,i[9.22 µM],28.2µM
COCc1ccc(O)c2ncccc12,i[10 µM],i,10µM,nt,11.2µM,i
O=Cc1ccc(-c2cccc([N+](=O)[O-])c2)o1,i[10 µM],nt,i,i,i[9.22 µM],nt
S=c1[nH]nc(Cn2cnc3ccccc32)n1-c1ccccc1Cl,i[10 µM],nt,i,i,i[9.22 µM],?
CC(=O)c1c(O)cc(C)n(Nc2nc(C)cc(C)n2)c1=O,i,i,?,i,1.3µM,i
COc1cc(/C=C2\S/C(=N/S(=O)(=O)Cc3ccccc3)NC2=O)c([N+](=O)[O-])cc1OC,i[10 µM],nt,i,i,i[9.22 µM],nt
O=C(CSc1ncnc2ccccc12)Nc1ccc2c(c1)OCO2,i,i,i,i,i,11µM
COc1cccc(CNc2ccc(N3CCCCC3)cc2)c1OC,i,i,11.2µM,?,?,3.98µM
Cc1c(NC2=C(Cl)C(=O)N(c3ccccc3)C2=O)c(=O)n(-c2ccccc2)n1C,i,i,i,i,i,?
CC(=O)c1ccc(N/N=C2/CCCNC2=O)cc1,i[10 µM],nt,i,i,i[9.22 µM],?
C=C(C)C(=O)OCC1CN2C(CCC(C)C2c2ccc(Br)cc2)C(=O)O1 (centres undefined),?,nt,nt,i[13.1 µM],nt,i[13.5 µM]
CCC1C(C#N)=C(SCC(N)=O)NC2=C1C(=O)CC(C)(C)C2 (centres undefined),i[10 µM],nt,?,i,i[9.22 µM],nt
Cc1onc(C(=O)Nc2sc3c(c2C#N)CCCC3)c1[N+](=O)[O-],i,nt,i,i,i,7.1µM
Cc1cccc(SCc2noc(C(=O)NC(C)C)c2C(=O)O)c1,i,i,i,i,i,i
C=CCc1cc(C=O)cc(OC)c1OCc1ccc(C(=O)O)cc1,nt,nt,?,i,i,10µM
C=CCn1c(O)c(N=NC(=O)CNC(=O)/C=C/c2ccco2)c2ccccc21,i[10 µM],i,i,i,i,10µM
Cc1ccc(NC(=O)CN2C(=O)N/C(=C/c3ccco3)C2=O)cc1,i,i,16µM,?,i,25µM
Cc1ccc(C(=O)/C=C/c2ccc(-c3ccc(C)cc3)o2)cc1,i[10 µM],7.08µM,i,i,i,0.708µM
O=C(c1ccc(=O)[nH]c1)N(Cc1ccco1)C1(C(=O)NC2CCCC2)CCCCC1,i,i,i,i,i,i
Cc1c(C)c2c(c(C)c1O)CC[C@@](C)(C(=O)O)O2,i,i,i,i,nt,i
O=C(CNc1cccc2ccccc12)N/N=C/c1ccccn1,i[10 µM],nt,?,i,i[9.22 µM],nt
SMILES,HTT ATP protect,HPGD inh,KDM4E inh,CBFb-RUNX1 inh,HttQ103 aggreg,ALDH1A1 block
COc1cccc(CCNC(=O)CC2C(=O)NCCN2Cc2ccc(Cl)c(F)c2)c1 (centres undefined),i[10 µM],nt,?,i,i[9.22 µM],?
CCN1CCN(C(=S)NCCc2ccccc2)CC1,i,i,i,i,i,i
Cn1nccc1C(=O)N1CCN(c2ccc(F)cc2)CC1,i[10 µM],i,i,i,i,i
CC(=O)Nc1ccc(C(=O)CSc2nnc(-c3ccc(O)cc3)n2CC2CCCO2)cc1 (centres undefined),i[10 µM],i,i,i,i,?
Cn1cnnc1Sc1ccc(/C=C(\CC(=O)O)c2nc3ccccc3s2)cc1[N+](=O)[O-],i[10 µM],nt,i,i,i[9.22 µM],20µM
O=C(CSc1ccc(Cl)cc1)Nn1cnnc1,i,i,i,i,i,i
